# Measurements as given in paper PMC5540273 (PLoS ONE, 2017).
# What was measured:
# Settings in all cases: concentration: 1 μM, replicates: in singlicate; n = 1
# [1] = tested on: CAMKK2
# [2] = tested on: CASK
# [3] = tested on: T1, CDC2L1
# T1 construct: gene CDK11B
# [4] = tested on: CDC2L2
# [5] = tested on: T2, CDC2L5
# T2 construct: gene CDK13
# [6] = tested on: T3, CDK11
# T3 construct: gene CDK19
# [7] = tested on: CDK2
# [8] = tested on: CDK3
# [9] = tested on: CDK4-cyclinD1
# [10] = tested on: CDK4-cyclinD3
# [11] = tested on: CDK4
# [12] = tested on: CDK5
# [13] = tested on: CDK7
# [14] = tested on: CDK8
# [15] = tested on: CDK9
# [16] = tested on: CDKL1
# [17] = tested on: CDKL2
# [18] = tested on: CDKL3
# [19] = tested on: CDKL5
# [20] = tested on: CHEK1
# 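Also: KINOMEscan kinase panel screen.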
SMILES,%Inh [1],%Inh [2],%Inh [3],%Inh [4],%Inh [5],%Inh [6],%Inh [7],%Inh [8],%Inh [9],%Inh [10],%Inh [11],%Inh [12],%Inh [13],%Inh [14],%Inh [15],%Inh [16],%Inh [17],%Inh [18],%Inh [19],%Inh [20]
COc1ccc(Nc2nccc(NCCNC(=O)Nc3ccccc3F)n2)cc1 [GSK1379901],0%,9%,5%,20%,0%,12%,0%,16%,0%,9%,0%,0%,0%,0%,1%,4%,9%,0%,3%,0%
COc1ccc(Nc2nccc(-c3cccc(NC(=O)c4cc5cc(F)ccc5[nH]4)c3)n2)cc1 [GSK1229782],29%,14%,4%,24%,0%,24%,17%,20%,17%,0%,48%,1%,4%,56%,0%,12%,30%,0%,0%,0%
Cc1cccc(-c2nc(Nc3cccc(C(N)=O)c3)c3ccccc3n2)n1 [GW876019],0%,30%,0%,2%,10%,8%,0%,59%,18%,0%,0%,0%,8%,36%,0%,36%,13%,0%,1%,0%
Cc1cc(N2Cc3ccccc3C2)nc(Nc2ccc(S(=O)(=O)N3CCOCC3)cc2)n1.Cl [GSK1669917],0%,7%,0%,23%,0%,0%,0%,0%,0%,0%,0%,0%,0%,33%,0%,0%,0%,0%,6%,0%
COc1ccc(CNC(=O)NC2CCN(c3ccnc(Nc4cc(OC)c(OC)c(OC)c4)n3)C2)cc1 (stereo not shown) [GSK1379748],12%,10%,0%,14%,0%,2%,0%,0%,6%,0%,36%,0%,0%,51%,0%,15%,20%,0%,0%,0%
C[C@@H]1CCCCN1c1cc(-c2ccc3c(N)n[nH]c3c2)nc(N)n1 [GSK2258759],26%,11%,0%,18%,0%,4%,0%,15%,0%,7%,21%,0%,0%,20%,0%,6%,6%,0%,0%,0%
COc1cc2ncnc(Nc3ccc4nc(-c5ccccc5)[nH]c4c3)c2cc1OC.Cl [GW282450],13%,25%,0%,16%,0%,0%,0%,22%,0%,0%,20%,0%,0%,0%,0%,1%,7%,0%,1%,0%
O=C1NC(=O)C(N2CCc3ccccc32)=C1c1ccccc1Cl [SB-373598],4%,0%,0%,3%,0%,12%,16%,0%,14%,15%,27%,0%,29%,25%,8%,18%,23%,4%,0%,2%
COc1ccc2nc(-c3cccc(C)n3)nc(Nc3ccncc3)c2c1 [GSK204919],0%,23%,0%,0%,0%,0%,0%,0%,0%,0%,0%,0%,0%,7%,0%,4%,24%,0%,0%,10%
O=C(Nc1n[nH]c2nc(-c3nccs3)c(Br)cc12)C1CC1 [SB-742251],0%,42%,0%,0%,13%,0%,81%,50%,65%,25%,44%,0%,12%,25%,0%,24%,92.3%,0%,0%,0%
Cc1c(O)cccc1Nc1ccnc2ccc(C(F)(F)F)cc12.Cl [GW466413],3%,0%,0%,0%,0%,17%,0%,0%,0%,0%,33%,0%,0%,18%,0%,0%,5%,0%,0%,0%
